Shown are actives, neighbours in structure and some others; about 1.1% of the full set was active somewhere.
DTT redox prof: compounds producing H2O2 with reducing agent – biochemical, NIH compound library profiling, artefact control for MLSCN library redox annotation, primary screen. 200,000 tested, 0.03% active. AID 878. DTT-dependent redox cycling H2O2, phenol red/HRP absorbance; 100% = 100 µM peroxide control, 0% = buffer. activation, % at 10 µM;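 active = activation of at least 50% relative to the plate's high and low controls in the primary single-dose screen; inactive = activation below 50%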;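 also: compound incubated with DTT at 0.8 mM final as the reducing agent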
S1P4 antagonist: blocks the human S1P4 receptor | O95977 | S1P4-expressing cells, antagonist mode, reporter read-out | inhibition, % at 4.98 µM | 220,000 tested, 0.26% active | AID 1510; in the data active = inhibition above about 29%;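 also: 0% = wells stimulated with agonist and 100% = vehicle wells without agonist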
Target sequence (O95977 whole entry, looked up): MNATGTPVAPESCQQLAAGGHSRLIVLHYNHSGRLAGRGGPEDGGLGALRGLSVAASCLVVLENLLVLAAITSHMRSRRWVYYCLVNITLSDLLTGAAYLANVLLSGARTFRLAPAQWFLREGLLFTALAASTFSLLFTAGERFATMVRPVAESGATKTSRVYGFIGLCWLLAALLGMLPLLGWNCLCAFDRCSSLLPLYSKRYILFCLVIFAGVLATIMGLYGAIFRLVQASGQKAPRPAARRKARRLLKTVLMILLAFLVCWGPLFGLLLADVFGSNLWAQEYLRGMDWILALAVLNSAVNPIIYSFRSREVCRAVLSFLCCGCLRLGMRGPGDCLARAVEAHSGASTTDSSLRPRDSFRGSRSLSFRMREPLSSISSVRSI
UBC9 SUMO inh: SUMOylation inhibition | P63279 | HTRF SUMOylation assay, SAE1/SAE2 + UBC9, in vitro | inhibition, % at 35 µM | 290,000 tested, 0.36% active | AID 2006; in the data active = inhibition above about 50%, passing the limit was not always enough
p97 ATPase inh: human p97 ATPase inhibition. P55072. recombinant p97 ATPase, Kinase-Glo ATP luminescence, 3 h. inhibition, % at 8 µM. 220,000 tested, 0.42% active. AID 1481; in the data active = inhibition above about 15%;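 also: 0% = DMSO vehicle and 100% = wells lacking enzyme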
S1P4 ag: activates the human S1P4 receptor; O95977; 220,000 tested, 0.35% active; activation, % at 4.98 µM; S1P4-expressing cell line, agonist reporter assay; AID 1509; in the data active = activation above about 11%;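 also: 0% = DMSO vehicle and 100% = reference agonist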
S1P3 antag-1: blocks the human S1P3 receptor; Q99500; CHO S1P3 NFAT-BLA reporter, FRET fluorescence, antagonist mode; inhibition, % at 4.98 µM; 170,000 tested, 0.27% active; AID 485;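 active = inhibition above the plate cutoff, the mean inhibition of test wells on that plate plus 3 SD, cut at about 28% in these data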;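 also: cells challenged with S1P at its EC80 of 0.8 µM; blue over green emission ratio from cleaved BLA substrate after 4 h stimulation; 0% = S1P-stimulated wells and 100% = unstimulated DMSO-only wells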
S1P3 antag-2: confirmation of human S1P3 receptor antagonists | 240 tested, 30% active | shares compounds with S1P3 antag-1 | inhibition, % at 4.98 µM | CHO S1P3 NFAT-BLA reporter, FRET, antagonist mode;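 active = inhibition above the hit threshold that was computed for the earlier primary screen, cut at about 30% in these data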;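 also: 0% = S1P-stimulated wells and 100% = unstimulated DMSO-only wells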
* marks the source's active call; other numbers are inactive results; · = no result shown.

SMILES	DTT redox prof	S1P4 antagonist	UBC9 SUMO inh	p97 ATPase inh	S1P4 ag	S1P3 antag-1	S1P3 antag-2
CC(CC(=O)N1CCN(c2ccc(C(F)(F)F)cn2)CC1)n1ccnc1 (configuration not stated)	-1	-7	1	5	-1	36*	-15
CCC(NC(=O)NCc1ccccc1)(C(F)(F)F)C(F)(F)F	0	-6	1	5	4	-1	·
COc1cc(C=C2C(=O)c3ccccc3C2=O)ccc1O	·	2	15	-25	2	-3	·
O=C(OCn1ncc(Cl)c(Cl)c1=O)c1ccc(C(F)(F)F)cc1	1	5	-41	6	-4	·	·
Cc1ccc2nc3c(cc2c1)CN(Cc1ccco1)C(=NCC1CCCO1)S3 (configuration not stated)	3	11	-7	2	1	35	·
CCCNC(=O)Cn1cnc2sc(C(=O)N3CCN(Cc4ccc5c(c4)OCO5)CC3)c(C)c2c1=O	0	-13	-6	1	0	30*	-15
CCOc1cc(S(=O)(=O)NCc2ccncc2)ccc1Cl	0	-11	12	1	0	29*	20
CCN1/C(=C/c2ccc3cc(C)ccc3[n+]2CC)Sc2ccccc21	1	-34	-18	-4	-2	33*	34*
O=C(Nc1ccc(Cl)cc1)c1cccc(S(=O)(=O)Nc2ccccn2)c1	·	·	3	·	·	·	·
O=C(NNC(=O)c1ccco1)c1cccc([N+](=O)[O-])c1	-10	15	21	3	0	·	·
O=C(Nc1ccccc1)C(c1ccccc1)C1CCCC1 (configuration not stated)	0	-9	-5	2	4	52*	48*
Cc1cccc(NC(=O)CCC(=O)Nc2nnc(C(F)(F)F)s2)c1	·	-4	13	-3	-1	-7	·
Cc1cc(C)c(C)c(S(=O)(=O)N2CCN(C(=O)CCC(=O)N3CCOCC3)CC2)c1C	·	-4	4	-4	0	31*	-10
Cc1cc(NNC(=O)Nc2cccc(Cl)c2)nc2c1c(C)nn2C	·	10	-6	4	-1	32*	14
COc1ccccc1-c1cc(C(F)(F)F)nc(N2CCCC2)n1	-2	-18	-30	-7	2	·	·
COc1cccc(CNC(=O)CCCCCn2c(=S)[nH]c3ccc(N4CCOCC4)cc3c2=O)c1	0	-16	30	3	1	64*	-13
CSc1ccccc1C(=O)NCCOc1cccc(C)c1	0	-7	-10	-2	0	39*	-5
O=C(CCCSc1ccccc1)Nc1nc(-c2ccccn2)cs1	0	8	12	-6	-4	·	·
CN(Cc1ccccc1)CC(O)COc1ccc(CNCCc2cccnc2)cc1 (configuration not stated)	0	-8	12	1	-1	31*	-14
O=C1NC(c2ccc(Cl)c([N+](=O)[O-])c2)Nc2ccccc21 (configuration not stated)	-2	-3	6	9	0	5	·
COc1ccc(OCC(=O)N/N=C2\CCCCc3ccccc32)cc1	-1	-1	2	1	-2	12	·
CN(c1ccccc1)c1nc(N)c([N+](=O)[O-])c(N2CCOCC2)n1	·	-4	4	4	-1	-1	·
Cc1c(CCOC(=O)c2cc([N+](=O)[O-])cc([N+](=O)[O-])c2)sc[n+]1CC(=O)c1ccc(Br)cc1	4	-3	11	-6	-1	38*	-11
CCN1/C(=C/c2ccc3cc(C)ccc3[n+]2CC)Sc2cc(C)c(C)cc21	0	1	-7	-1	-2	31*	21
C(=N\NC1=Nc2cccc3cccc1c23)/c1ccccn1	0	-4	-14	4	1	29*	19
CCN(CC)c1ccc2cc(-c3nc(-c4ccc(OC)cc4)cs3)c(=O)oc2c1	1	6	8	2	2	42*	97*
CC(C)(C)c1ccc(C(=O)Nc2cccc3c(=O)[nH][nH]c(=O)c23)cc1	-1	5	25	4	0	38*	6
Cn1c2ccc(F)cc2c2ncn(CC3CCCO3)c(=O)c21 (configuration not stated)	·	-2	12	1	1	6	·
